Measurements taken from ChEMBL document CHEMBL3433997, “St. Jude Leishmania screening dataset” (2016).

Molecular target: Solute carrier family 2, facilitated glucose transporter member 1 (Homo sapiens) (UniProt P11166)
Assay: ST_JUDE_LEISH: Cytotoxicity at 2uM final concentration against transgenic Leishmania Mexicana promastigotes LmGLUT1 that are glucose transport deficient and complemented with the human glucose transporter GLUT1. Activity is measured by DNA content using SYBR green in vitro
Assay type: functional

Chain of Solute carrier family 2, facilitated glucose transporter member 1 (Homo sapiens) (P11166 whole entry): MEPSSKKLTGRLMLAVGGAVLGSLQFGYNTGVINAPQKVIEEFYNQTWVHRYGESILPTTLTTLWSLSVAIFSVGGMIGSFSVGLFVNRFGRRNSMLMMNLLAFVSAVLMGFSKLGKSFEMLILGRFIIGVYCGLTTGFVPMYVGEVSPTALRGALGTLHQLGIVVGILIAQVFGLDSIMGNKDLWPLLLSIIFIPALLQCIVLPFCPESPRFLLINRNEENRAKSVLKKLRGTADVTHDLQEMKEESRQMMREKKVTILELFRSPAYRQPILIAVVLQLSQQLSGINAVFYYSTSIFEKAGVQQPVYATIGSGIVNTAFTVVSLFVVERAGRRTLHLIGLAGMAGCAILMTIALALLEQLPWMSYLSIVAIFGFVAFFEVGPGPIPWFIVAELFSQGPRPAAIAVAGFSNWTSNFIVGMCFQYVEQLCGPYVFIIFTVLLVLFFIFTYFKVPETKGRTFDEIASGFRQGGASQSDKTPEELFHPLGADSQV

Q: How did the inhibition turn out when CCCCCCN1CCCN(Cc2cccc(NC(=O)c3cc4ccccc4s3)c2)CC1 was run?
A: The inhibition was 2.73%.

Q: CCN1CCN(c2ccc(Nc3c4ccccc4nc4ccccc34)cc2)CC1 was tested. Which inhibition did it give?
A: Its inhibition is 7.35%.

Q: O=C(NCCCCNCC(Cc1cccc(O)c1)c1ccccc1)c1ccc(NC(=O)c2ccc(Cl)cc2)cc1 (stereo not given) was tested. Which inhibition did it give?
A: Its inhibition is -0.19%.

Q: With C=CCOc1cccc2c1CCN(CCN1CCC(NC(=O)c3ccc(-c4ccc(Cl)cc4)cc3)CC1)C2 as the molecule, how does the inhibition read?
A: Its inhibition is 17.2%.

Q: For CCCc1cc(OC)c(C[C@@H]2c3cc(O)c(Cl)cc3CCN2C)cc1OC, which inhibition is on record?
A: The inhibition was 3.17%.

Q: Which inhibition does the source give for O=[N+]([O-])c1c(O)nc2c(c1O)CCC2 here?
A: The inhibition was 4.52%.

Q: For CCc1ccc(C2CCN(CCCCNC(=O)c3ccc(-c4ccc(C#N)cc4)cc3)CC2)c(OCCO)c1, which inhibition is on record?
A: Its inhibition is 0.42%.

Q: For CC(Oc1ccc(Cl)cc1)C(=O)N(C)C1CCN(CCCCCNC(=O)/C=C/c2ccc(Cl)c(Cl)c2)CC1 (stereo not given), which inhibition is on record?
A: Its inhibition is 1.06%.

Q: Which inhibition does the source give for COc1cc(C(=O)NC2CC(C)(C)NC(C)(C)C2)ccc1-c1cc2cc(Cl)c(Cl)cc2[nH]1 here?
A: Its inhibition is 1.69%.

Q: How did the inhibition turn out when CC(Nc1nncc(-c2cccc(F)c2)n1)c1ccc(F)cc1 (stereo not given) was run?
A: Its inhibition is 11.7%.

Q: For OC(c1nnc(S)n1-c1ccccc1)C(O)c1nnc(S)n1-c1ccccc1 (stereo not given), which inhibition is on record?
A: The inhibition was 10.1%.

Q: How did the inhibition turn out when CCCCCCCCc1c(C)nc(C)c(I)c1O was run?
A: The inhibition was -1.12%.

Q: How did the inhibition turn out when Cc1onc(-c2ccccc2Cl)c1C(=O)Nc1cc(Cl)c(Cl)cc1Cl was run?
A: Its inhibition is 3.43%.

Q: With CCC(C)(CC)C(=O)n1ncc2c3c(N)nc(N)nc3ccc21 as the molecule, how does the inhibition read?
A: The inhibition was 65.8%.

Q: O=C(Nc1ccc2c(c1)CCN2C1CCN(Cc2cccc(C(F)(F)F)c2)C1)c1ccco1 (stereo not given) was tested. Which inhibition did it give?
A: Its inhibition is -2.78%.

Q: Which inhibition does the source give for CS(=O)(=O)N(c1ccc(F)cc1)c1cc(C(=O)N[C@@H](Cc2ccccc2)[C@H](O)CNCc2cccc(C(F)(F)F)c2)cc(N2CCCC2=O)c1 here?
A: The inhibition was 1.67%.

Q: Which inhibition does the source give for Cc1ccc(NC(=O)c2ccc(CN3CCCN(Cc4cccc(C#N)c4)CC3)cc2)cc1F here?
A: Its inhibition is 4.02%.

Q: Cc1cc(C(F)(F)F)n2nc(C(=O)N(C)Cc3cncn3Cc3ccc(F)cc3)cc2n1 was tested. Which inhibition did it give?
A: The inhibition was 0.88%.

Q: Which inhibition does the source give for O=C(/C=C/c1ccc(Cl)cc1)NCCCCCN1CCCN(C(=O)Nc2ccc(Cl)c(C(F)(F)F)c2)CC1 here?
A: The inhibition was 1.83%.

Q: With Cc1c(Cn2ncc(N3CC(C)NC(C)C3)c(Cl)c2=O)cccc1NC(=O)Nc1ccc(-c2ccccc2)cc1 (stereo not given) as the molecule, how does the inhibition read?
A: The inhibition was 4.08%.

Q: Which inhibition does the source give for CCOc1c(CNCCCNc2nc3ccccc3[nH]2)cc(Br)cc1OC here?
A: Its inhibition is 2.6%.

Q: With Cc1cccc2nc(-c3ccc(-c4cccc(CNCc5ccc(CN)cc5)c4)s3)[nH]c12 as the molecule, how does the inhibition read?
A: Its inhibition is 3.9%.

Q: CC1(C)NC(N)=NC(=N)N1OCc1cccc(Cl)c1Cl was tested. Which inhibition did it give?
A: Its inhibition is 2.02%.

Q: Which inhibition does the source give for CC(C)c1ccc(O)cc1Nc1ccnc2ccc(C(F)(F)F)cc12 here?
A: The inhibition was 1.29%.

Q: For CC(C)[C@H]1CC[C@H](C)C[C@@H]1OC(=O)N[C@@H](Cc1ccc(O)cc1)C(=O)NC1CCN(Cc2ccc(OCCCN(C)C)cc2)C1 (stereo not given in full), which inhibition is on record?
A: The inhibition was 5.09%.

Q: For Cc1noc(-c2ccc3c(c2)CCN(CCC2CCC(NC(=O)c4cc5ccccc5[nH]4)CC2)CC3)n1 (stereo not given), which inhibition is on record?
A: The inhibition was 2.93%.

Q: Which inhibition does the source give for Cc1cc(C)c2nc(N3CCC(C(=O)NCCCN4CCC(N5CCCCC5)CC4)CC3)sc2c1 here?
A: Its inhibition is 1.45%.

Q: For CCC1(CC)N=C(N)N=C(N)C1c1ccc(Cl)c(Cl)c1 (stereo not given), which inhibition is on record?
A: The inhibition was -0.44%.

Q: How did the inhibition turn out when CN(CCN)Cc1ccc(-c2ccc(-c3nc4cc(C(F)(F)F)ccc4[nH]3)s2)cc1 was run?
A: The inhibition was 15.1%.

Q: For COc1ccc(CC(=O)Nc2ccc(-c3cccc(-c4nc5cccc(C)c5[nH]4)c3)cc2)cc1O, which inhibition is on record?
A: Its inhibition is 3.89%.

Q: How did the inhibition turn out when CC(=O)Nc1cccc(C(=O)Nc2ccc(-c3ccc(-c4nc5cccc(C)c5[nH]4)s3)cc2)c1 was run?
A: The inhibition was -0.38%.

Q: For CN(Cc1ccccc1)C1CCCN(c2cc(NC(=O)c3ccc(F)cc3)ccn2)C1 (stereo not given), which inhibition is on record?
A: The inhibition was -0.91%.

Q: How did the inhibition turn out when CN1CCN(c2ccc(Nc3nccc(-c4cnn5ncccc45)n3)cc2Cl)CC1 was run?
A: The inhibition was 90.6%.

Q: CN/C(=N\O)NCCN(C)C was tested. Which inhibition did it give?
A: The inhibition was 3.01%.

Q: How did the inhibition turn out when O=C(Nc1ccc(OC2CCN(Cc3ccc(F)cc3)CC2)c(Cl)c1)c1ccsc1 was run?
A: The inhibition was -1.74%.

Q: With CC1(C)NC(N)=NC(=N)N1OCCCOc1ccc(N)cc1 as the molecule, how does the inhibition read?
A: The inhibition was -1.98%.

Q: With Cc1ccc(NC(=O)c2cccc(CN3CCCN(CC4CCCCC4)CC3)c2)cc1F as the molecule, how does the inhibition read?
A: The inhibition was -0.17%.

Q: Which inhibition does the source give for COc1ccc2nc(-c3cc(-c4ccc(NC(C)=O)cc4)cnc3N)[nH]c2c1 here?
A: Its inhibition is 3.72%.

Q: COc1ccc2ncc(F)c(CCN3CC[C@@H](CNCc4ccc5c(c4C)OCCO5)C3)c2n1 was tested. Which inhibition did it give?
A: Its inhibition is 27.8%.

Q: For CCOC(=O)c1c(NC(NC(=O)c2ccc(C(C)(C)C)cc2)C(Cl)(Cl)Cl)sc2c1CCCC2 (stereo not given), which inhibition is on record?
A: Its inhibition is 10.5%.
